FXN GAA850 act: frataxin GAA850 promoter activation | HEK293 lucGAA850 FXN promoter luciferase reporter, 24 h; percent of 10 µM SAHA response | activation, % at 6 µM | hit rate 0.56% among 360,000 | AID 540364;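 active means activation above the average of all compounds screened plus 3 SD, cutoff fixed separately per campaign, cut at about 7.5% in these data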;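 further: 0% = DMSO wells and 100% = 10 µM SAHA wells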
FAS TE block: inhibitors of human fatty acid synthase thioesterase domain; P49327; recombinant FAS-TE, OMFH fluorogenic substrate, fluorescence endpoint; inhibition, % at 15 µM; hit rate 0.67% among 360,000;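 active means compounds whose normalised, plate-corrected inhibition of enzyme fluorescence in the single-dose primary screen is 50% or more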;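 further: 0% = DMSO with enzyme and 100% = substrate without enzyme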
SMARCA2 activ: SMARCA2 function activation, primary screen; MG213 cells, MMTV-luciferase reporter, dexamethasone, overnight; activation, % at 9.1 µM; hit rate 1% among 370,000; AID 652017; in the data active means activation above about 7.8%;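 further: 0% = vehicle wells and 100% = reference activator wells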
KLK7 zymogen act: activates the human kallikrein-7 zymogen. P49862. activation, % at 7 µM. purified proKLK7, EDANS-DABCYL substrate fluorescence; 100% is mature enzyme control, 0% vehicle. hit rate 0.9% among 370,000;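 active means activation above the mean of all tested compounds plus 3 SD, computed per campaign excluding outliers beyond control limits, cut at about 13% in these data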
Target sequence (P49862 whole entry, looked up): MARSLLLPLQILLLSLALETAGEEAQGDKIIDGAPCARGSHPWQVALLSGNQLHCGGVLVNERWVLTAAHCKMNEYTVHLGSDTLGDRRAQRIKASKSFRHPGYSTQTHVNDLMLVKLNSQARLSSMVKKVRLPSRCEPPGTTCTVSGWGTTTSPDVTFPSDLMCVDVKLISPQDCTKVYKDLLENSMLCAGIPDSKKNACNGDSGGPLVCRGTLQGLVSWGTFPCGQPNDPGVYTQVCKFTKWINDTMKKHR
Starred values were filed as active, the others as inactive; / = no result given. Most compounds without a hit are left out; they make up all but 2.9% or so of the library.

SMILES | FXN GAA850 act | FAS TE block | SMARCA2 activ | KLK7 zymogen act
Cc1cc(N2CCN(C)CC2)nc2ccc(NC(=S)NCCN3CCc4ccccc4C3)cc12 | -4 | -3 | 7.9* | 7
COc1ccc(/C(O)=C2\C(=O)C(=O)N(CCN(C)C)C2c2cccc(OC)c2OC)cc1 (stereo unspecified) | 0 | -13 | 9.6* | 0
O=C(Nc1cccc(C(=O)O)c1)/C(=C/c1ccc([N+](=O)[O-])cc1)NC(=O)c1ccccc1 | 1 | 23 | -1 | 0
CCNC1=C(Cl)C(=O)c2ccccc2C1=O | 1 | -2 | 4 | 0
O=C(Nc1ncnc2c1C(c1ccccc1)c1c(ccc3ccccc13)O2)c1ccccc1 (stereo unspecified) | -2 | 96* | -2 | -1
COc1ccc(CCN2CCCC(CN(C)C(=O)c3cc(C)oc3C)C2)cc1 (stereo unspecified) | 1 | -7 | 7.8* | 0
COc1ccccc1/C=C/C(=O)c1ccc(Cl)cc1 | 3 | 2 | 0 | 0
c1ccc(CNc2c3ccccc3nc3ccccc23)cc1 | -3 | -6 | 7 | 3
Cc1ccc(-c2nc(-c3ccccc3)no2)cc1 | 4 | 15 | 7.8* | 0
O=C(N/C(=C\c1ccc(Cl)cc1)C(=O)N1CCOCC1)c1ccc([N+](=O)[O-])cc1 | -2 | 89* | 1 | 0
C=C1CCN(C(Cc2ccccc2)C(=O)OC)S(=O)(=O)c2ccc(F)cc21 (stereo unspecified) | 3 | 6 | -1 | 0
O=C(CCNS(=O)(=O)c1ccc2[nH]c(=O)oc2c1)Nc1cccc(Br)c1 | -1 | -4 | 7.8* | 0
CCOC(=O)c1c(C)nc2c(c1-c1ccccc1)C(=O)c1ccccc1-2 | 3 | 22 | 1 | 0
CCN1C(=O)[C@H]2[C@@H](c3ccc(C)cc3)N3C(=O)N(c4ccc(OC)cc4)C(=O)[C@@]3(Cc3ccc(Cl)cc3)[C@H]2C1=O | -3 | 20 | -1 | 1
COc1ccc(-c2cc(-c3cccnc3)c(C#N)c(N)n2)cc1 | 2 | 2 | 0 | -1
CC1(c2ccccc2)CC(C)(C)N2C(=O)C3(C(C#N)=C(N)Oc4cc(O)ccc43)c3cccc1c32 (stereo unspecified) | 0 | 52* | -3 | -1
CCCNC(=O)N1C2=NC(C(=O)OC)=C(C(=O)OC)[C@@H]3N(Cc4ccccc4)c4ccccc4[C@]23C[C@H]1CO | 0 | 80* | 1 | 0
Cc1ccc([C@H]2C[C@@H](O)[C@H](n3cc(C4CC4)nn3)CN2CC2CCCCC2)cc1 | -1 | 16 | 7.8* | 1
Clc1ccccc1C1SCC2Nc3ccccc3CN21 (stereo unspecified) | 5 | 7 | 3 | -1
Cc1cc(C)c2c(=N)c3ccccc3n(CCCCCCCCn3c4ccccc4c(=N)c4c(C)cc(C)nc43)c2n1 | 1 | -29 | -10 | 37*
Cc1ccc(C)c(CN2CCC(CNC(=O)CCc3nnc4ccc(N5CCCCC5)nn34)CC2)c1 | 2 | -4 | 1 | 0
CCN(CC)c1ccc2cc(NC(=O)CCC(=O)O)c(=O)oc2c1 | -17 | -18 | -12 | 78*
O=C(NCc1ccccc1C(F)(F)F)c1cccc2c1C(=O)c1ccc(N3CCC(N4CCCCC4)CC3)cc1S2(=O)=O | 0 | -38 | 20* | -2
O=C(NCCN1C(=O)S/C(=C\c2ccccc2Cl)C1=O)C1=COCCO1 | -2 | 16 | -1 | 0
O=C1CCC[C@@H]2C[C@@]3(C[C@@H]4CCN1[C@H]24)Nc1cc([N+](=O)[O-])ccc1NC3=NC1CCCCC1 | 0 | 1 | 1 | 0
SMILES | FXN GAA850 act | FAS TE block | SMARCA2 activ | KLK7 zymogen act
O=C1N/C(=C/c2ccc(N3CCOCC3)o2)C(=O)N1c1cccc(Cl)c1 | 8.9* | -9 | 5 | 7
CCOc1cccc2cc(-c3csc(NC(=O)CCC(=O)NCCN4CCCCC4C)n3)c(=O)oc12 (stereo unspecified) | 1 | -1 | 7.9* | 0
CCn1c(SC(C)C)nnc1C1CCN(S(=O)(=O)c2ccc(OC)cc2)CC1 | 2 | -5 | -1 | -1
O=C(CNc1ccc(Br)cc1)c1ccccc1 | -3 | -5 | 2 | 1
CC(=O)Nc1n[nH]c(S(=O)(=O)Cc2ccc(Cl)cc2Cl)n1 | -2 | -11 | -1 | -1
COC(=O)c1ccc(N)c(CS(=O)(=O)c2ccc(Cl)cc2)c1 | -1 | -2 | 0 | 0
COc1ccccc1OCCNC(=O)CNC(=O)c1ccc(Cl)c(Cl)c1 | 2 | 6 | 3 | 0
CCOC(=O)N1CCN(c2ccc(C(F)(F)F)cn2)CC1 | 3 | -2 | 7.9* | 0
COc1ccc(C)cc1S(=O)(=O)N(C)CC(=O)Nc1ccc2c(c1)OCCO2 | 2 | -5 | -4 | 0

Source: PubChem (several laboratories)
